# Bioassay records from PubChem.
# IL-1B inflam inh = blocks inflammasome-driven IL-1 beta release; THP-1 LPS/ATP IL-1B secretion, AlphaLISA, 16 h; hits give low values; activity change, % at 57.5 µM; 360,000 tested, 4.7% active; AID 743279; in the data active = activity change below about -50%; inconclusive = mostly about -30% to -49%
#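 THP-1 cells pretreated 1 hr with compounds (up to 57.5 uM final), then stimulated with LPS (250 ng/mL final) plus ATP (1.25 mM final); secreted IL-1B measured by AlphaLISA after 16 hr, decreased signal indicating inhibition.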
# DT40 TDP1 CPT = growth inhibition of DT40 Tdp1-/-;hTDP1 cells with camptothecin (screen for TDP1 inhibitors) | 420,000 tested, 12% active | chicken DT40 Tdp1-/-;hTDP1 cells + 20 nM CPT, ATP luminescence, 48 h | Potency, µM (series often up to 46.2 µM), hits mostly inhibitors; also: nearly all actives have a fitted effect of over 55% in size
#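 Cell growth measured by CellTiter-Glo luminescence after a minimum 48 h, 37 C compound exposure with 20 nM CPT in Tdp1-knockout DT40 cells stably expressing hTDP1, seeded 400/well; qHTS titration format.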
# HT1080NT lethal = kills 2HG-producing HT-1080-NT fibrosarcoma cells. HT-1080-NT fibrosarcoma viability, CellTiter-Glo ATP luminescence, 48 h. Potency, µM (highest dose often 46.1 µM), actives largely listed as cytotoxic. 360,000 tested, 1.6% active. AID 686970;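 also: NT is the 2HG producing partner of a matched IDH1 knockdown line; nearly all actives have a fitted effect of over 55% in size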
#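 Viability of the 2HG-overproducing fibrosarcoma line after 48 hours of compound exposure at 37 degrees C was determined by luminescence with CellTiter-Glo, and concentration-effect curves were then fitted and categorized.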
# DT40 TDP1 no CPT = qHTS for Inhibitors of human tyrosyl-DNA phosphodiesterase 1 (TDP1): qHTS in cells in absence of CPT; AID 686978, 2013; 420,000 tested, 15% active; DT40 Tdp1-/- hTDP1 cells, no CPT, ATP luminescence, 48 h; Potency, µM (doses to about 46.2 µM), actives largely listed as inhibitors; also: nearly all actives have a fitted effect of over 55% in size
#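 Compound effects on proliferation are scored in DT40 Tdp1-/-;hTDP1 cells in the absence of CPT. ATP levels (CellTiter-Glo luminescence) are recorded after a ≥48 hr, 37 °C incubation.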
# HT1080 IDH1KD tx = toxicity to HT-1080 IDH1 knockdown cells (counter line) | HT-1080 IDH1 knockdown viability, ATP luminescence, 48 h | Potency, µM (series often up to 46.1 µM), usual class: cytotoxic | 360,000 tested, 2% active
#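 Luminescent ATP read-out (CellTiter-Glo, 10 min at room temperature) after 48 h compound exposure at 37 °C gave viability of IDH1-knockdown HT-1080 cells. Activity was normalised to DMSO and cell-free wells, then fitted as concentration-response curves.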
# Numbers stand for hits; – = inactive; ? = inconclusive; · = no result shown; [ ] = another dose, or the depositor's remark. Only some compounds are listed: those with a hit (about 19% of all), similar ones and a draw of the others. Unless noted, calls follow the shape of the dose curve; as a rule, active = well fitted curve in the direction sought with a large enough effect; inconclusive = small, poorly fitted or top-dose-only effect, or another doubt; inactive = no such curve, though single readings can be large; an effect the other way counts as inactive or inconclusive.
SMILES,IL-1B inflam inh,DT40 TDP1 CPT,HT1080NT lethal,DT40 TDP1 no CPT,HT1080 IDH1KD tx
O=C(c1cccc([N+](=O)[O-])c1)c1ccc2c(c1)OCCOCCOCCOCCO2,–,–,–,?,–
O=c1c2ccccc2ncn1-c1cccc(Br)c1,–,–,–,–,–
N#Cc1c(N2CCSCC2)nsc1-c1ccccc1Cl,–,?,–,–,?
COc1cccc(-c2nnc(SCC(=O)Nc3cc(C)on3)o2)c1,–,16µM,–,?,–
CCCCNc1nc2c(-c3cccc(C)c3)nnn2c2ccccc12,·,–,·,–,·
Cc1ccc(C(=O)Nc2nc3nc(C)cc(=O)n3[nH]2)cc1,·,–,·,–,·
Cc1ccc(O)c(C(=O)/C=C/c2ccc3c(c2)OCCO3)c1,-52,16µM,–,16µM,–
COCc1[nH]nc2c1C(c1ccsc1)C(C#N)=C(N)O2 (stereo not drawn),–,?,–,–,–
COC(=O)c1ccccc1NS(=O)(=O)c1cc2c3c(c1)CC(=O)N3CCC2,·,–,·,–,·
Cc1ccc(/C=C/C(=O)Nc2ccc([N+](=O)[O-])cc2)o1,–,?,–,?,–
CC(O)(COc1ccccc1)c1ccc2c(c1)CN(Cc1cccc3ncccc13)CCO2 (stereo not drawn),·,–[9.04 µM],·,?,·
Cc1ccccc1NC(=O)c1cccc(S(=O)(=O)N2CCCCC2)c1,–,–,–,–,–
Cc1cc(C2=NNC(=NC3CC3)SC2)c(C)n1-c1ccccc1,–,?,–,23µM,–
COc1cccc(C(C)N(C)Cc2nc(-c3ccoc3)oc2C)c1 (stereo not drawn),–,–,–,–,–
O=C(COC(=O)c1ccc(O)cc1)c1ccc2c(c1)OCCO2,–,–,–,–,–
COc1ccc(Nc2nc3c(S(=O)(=O)c4ccc(Br)cc4)nnn3c3ccsc23)c(OC)c1,·,16µM,·,21µM,·
NC(=S)NN=C1c2cc(OCCN3CCOCC3)ccc2-c2ccc(OCCN3CCOCC3)cc21,-96.0,16.4µM,?,16.4µM,?
CCOc1ccc(NC(=O)CCNS(=O)(=O)c2ccc3c(c2)CC(C)N3C(C)=O)cc1 (stereo not drawn),–,15µM,–,23µM,–
CN(Cc1ccc(F)cc1)C(=O)c1cccc(S(=O)(=O)NCc2ccccc2)c1,–,?,–,?,–
O=[N+]([O-])c1ccc(Cl)c2cccnc12,–,–,–,?,–
Cn1c(=O)oc2cc(S(=O)(=O)N3CCCC(C(=O)N4CCN(c5ccc(F)cc5)CC4)C3)ccc21 (stereo not drawn),·,7.3µM,·,4.1µM,·
COC(=O)CCSc1cc([N+](=O)[O-])cc2c1c(C1OCCO1)nn2-c1ccccc1,–,–,–,–,–
COCCn1c(SCC(=O)Nc2cccc(F)c2)nc2c([nH]c3ccccc32)c1=O,–,–,–,–,–
CCCCSCCCNC(=O)C1CCC(CNS(=O)(=O)c2ccccc2)CC1 (stereo not drawn),–,16.4µM,–,?,–
NC(=O)c1c(NC(=O)CN2CCCC2)sc2c1CCCC2,–,9.2µM,–,16µM,–
SMILES,IL-1B inflam inh,DT40 TDP1 CPT,HT1080NT lethal,DT40 TDP1 no CPT,HT1080 IDH1KD tx
Cc1c(C(=O)C(=O)NCc2ccco2)c2ccccc2n1C,–,–,–,–,–
C=Cc1ccc(Cn2c(SCC(=O)N3CCN(c4ccc(F)cc4)CC3)nc3ccccc32)cc1,·,23µM,·,?,·
COc1ccc(Oc2ncc3nc(-c4ccc(Cl)cc4)c(=O)n(C[C@H]4CCCO4)c3n2)cc1,·,–,·,?,·
COc1ccc(-c2nc3ccc(C4=NNC(=O)CC4C)cc3[nH]2)cc1 (stereo not drawn),·,?,·,13µM,·
CCCCCNC(=O)C(c1ccc(OC)cc1)n1c(=O)c(-c2ccco2)nc2ccccc21 (stereo not drawn),–,16µM,26µM,12µM,15µM
COc1ccc(Br)cc1/C=N/NC(=O)c1ccc(OC)c(OC)c1,–,–,–,–,–
COc1ccc(C2CC(c3ccccc3)=NN2C(=O)COC(=O)c2cc(S(=O)(=O)N3CCOCC3)ccc2F)cc1 (stereo not drawn),–,–,–,–,–
C=CCNC(=O)c1onc(CSc2cccc(OC)c2)c1C(=O)O,–,–,–,–,–
Cn1c(C=O)c(-c2ccc3c(c2)OCCO3)c2ccccc21,–,?,–,18µM,–
CCOc1ccc(-c2cc(C(=O)N3CCN(c4cccc(C)c4)C(C)C3)c3ccccc3n2)cc1 (stereo not drawn),·,16µM,·,7.3µM,·
O=S(=O)(NC1CC2CCC1C2)c1ccc(Br)s1 (stereo not drawn),–,?,–,23µM,–
CCOC(=O)[C@]12CCC=C1N(Cc1cccc3ccccc13)C(=O)[C@H](CC(=O)NCc1cccc3ccccc13)C2,–,?,–,?,–
CCOC(=O)c1cnc2ccc(Cl)cc2c1Nc1ccc(N2CCOCC2)cc1,·,14.6µM,·,14.6µM,·
O=C(COc1ccc2c3c(c(=O)oc2c1)CCC3)NCC(O)c1ccccc1 (stereo not drawn),–,–,–,–,–
Cc1nc2ccc(C(=O)Nc3ccc4c(c3)OCC(=O)N4)cn2c1N(C)C(=O)CCc1ccccc1,–,?,–,18µM,–
O=C(O)Cn1c(SCCOc2ccccc2F)nc2ccccc21,–,?,–,16.4µM,?
CNC(=S)N(CCc1c(C)[nH]c2ccc(Cl)cc12)Cc1cccnc1,?,–,–,?,–
COc1ccc(F)cc1-c1cc(C(=O)NCc2ccc(F)cc2)[nH]n1,–,?,–,–,–
CN(C)S(=O)(=O)N1CCN(CC(O)COc2ccc3cc(Br)ccc3c2)CC1 (stereo not drawn),–,15µM,?,8.2µM,–
COCC(C)n1c(SCC(=O)NC(=O)Cc2ccccc2)nc2ccccc2c1=O (stereo not drawn),–,?,–,–,–
CCc1ccc(CN(C)CC(O)COc2cccc3ccccc23)cc1 (stereo not drawn),-99,?,?,?,?
CCOC(=O)c1[nH]c(C)c(CCC(=O)N2CCN(c3cc(Cl)ccc3C)CC2)c1C,·,?,·,23µM,·
Cc1cccc(Oc2nc(-c3ccccn3)nc3ccccc23)c1,-99,1.2µM,?,1µM,16µM
COC(=O)C1CCCN1S(=O)(=O)c1ccc2ccccc2c1 (stereo not drawn),–,?,–,21µM,–
Cc1csc(NC(=O)C2CCN(S(=O)(=O)c3ccccc3F)CC2)n1,–,?,–,26µM,–
CC(=O)N1CCCc2cc(S(=O)(=O)NC(C(=O)NCc3ccc(C)cc3)C(C)C)ccc21 (stereo not drawn),–,?,–,?,–
Cc1sc2ncnc(SC(C)C(=O)N3c4ccccc4Sc4ccccc43)c2c1C (stereo not drawn),–,21µM,–,23µM,–
CCn1cc(C(=O)N2CCc3ccccc32)c(=O)c2cc(S(=O)(=O)N(C)C3CCCCC3)ccc21,–,–,–,?,–
Clc1cccc(CON/C=N/c2ncnc3sccc23)c1,–,18.4µM,–,10.3µM,–
